These results are taken from PubChem BioAssay (Tox21).

Inconclusive results are not listed. Where a call stands in place of a potency, no number is given. Active and inactive are the calls of the source. Calls follow the shape of the full dose curve.

Sequence of Acetylcholinesterase (Homo sapiens) (P22303 whole entry, looked up): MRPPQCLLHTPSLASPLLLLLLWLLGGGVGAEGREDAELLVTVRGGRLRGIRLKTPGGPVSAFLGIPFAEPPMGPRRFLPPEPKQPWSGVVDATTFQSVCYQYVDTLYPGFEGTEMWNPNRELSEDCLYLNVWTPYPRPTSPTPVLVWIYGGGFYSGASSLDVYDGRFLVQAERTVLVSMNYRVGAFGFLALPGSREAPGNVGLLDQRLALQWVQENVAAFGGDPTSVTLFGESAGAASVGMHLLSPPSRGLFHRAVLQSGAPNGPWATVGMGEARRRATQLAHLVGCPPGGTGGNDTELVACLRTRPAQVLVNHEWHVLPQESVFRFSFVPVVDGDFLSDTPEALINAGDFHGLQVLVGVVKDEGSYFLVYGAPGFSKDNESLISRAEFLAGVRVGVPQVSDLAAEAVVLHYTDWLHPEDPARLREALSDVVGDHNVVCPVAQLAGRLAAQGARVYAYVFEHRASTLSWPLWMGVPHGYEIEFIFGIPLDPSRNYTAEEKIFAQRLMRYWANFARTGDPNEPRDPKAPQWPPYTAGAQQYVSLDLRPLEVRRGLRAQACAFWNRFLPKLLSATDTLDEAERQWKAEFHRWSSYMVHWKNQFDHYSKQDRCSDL

The target of this assay is Acetylcholinesterase (Homo sapiens) (UniProt P22303). Put plainly: Acetylcholinesterase (AChE) small molecule antagonists: fluorescence cell-based qHTS assay (AID 1347398). Also: nearly all actives have a fitted effect of over 50% in size. The settings on record: SH-SY5Y cells; Potency: AChE activity; outcome: AChE activity; series mostly up to 115 µM. A digest of the protocol:
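Fluorimetric cell-based assay: intact SH-SY5Y cells, 30 min compound preincubation at 37 C, acetylthiocholine substrate with thiol probe Thiolite Green, 40 min RT development, fluorescence 490/520 nm.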
In the case of `CCOC(=O)CC(CC(=O)OCC)(OC(C)=O)C(=O)OCC`, the Potency entry was “inactive”.

`O=C(O)C(=O)O`: the Potency entry was “inactive”. For the molecule `COC(=O)/C=C(\C)CCC=C(C)C`, the Potency entry is “inactive”.

`CNC(=O)CN(CCN(CCN(CC(=O)[O-])CC(=O)NC)CC(=O)[O-])CC(=O)[O-].O.[Gd+3]`: the Potency entry is “inactive”. Regarding `CO[C@]1(NC(=O)CSC(F)F)C(=O)N2C(C(=O)O)=C(CSc3nnnn3CCO)CO[C@H]21`, the Potency entry was “inactive”. Consider `NS(=O)(=O)c1cc(C(=O)O)cc(N2CCCC2)c1Oc1ccccc1`, for which the Potency result was “inactive”.

With `C[C@H]1[C@H]2CC[C@H]3[C@@H]4CC=C5C[C@@H](N(C)C)CC[C@]5(C)[C@H]4CC[C@]23CN1C`, the Potency result was “inactive”.

As to `CC[N+](CC)(CC(=O)Nc1c(C)cccc1C)Cc1ccccc1` (tested in a mixture with another compound), the Potency entry is “inactive”. With `BrCc1cccc(Oc2ccccc2)c1` the entry was “inactive”; with `c1ccc(CNCCNCc2ccccc2)cc1`, “inactive”; with `O=C1CCCCCCCCCCCC(=O)OCCO1`, “inactive”. Next, `CC(=O)OCc1ccc2c(c1)OCO2`: “inactive”; `CCCCCCC(C)(C)C(=O)O`: “inactive”; `CCc1ccc(CC)cc1`: “inactive”. `CCOC(=O)C1=C(C)NC(C)=C(C(=O)OCC)C1c1ccccc1/C=C/C(=O)OC(C)(C)C`: the Potency entry is “inactive”.

In the case of `CCC(O)OC(O)CC` (stereo unspecified), the Potency result was “inactive”. Next, `CCCCCCCC/C=C\CCCCCCCC(=O)OCCOC(=O)CCCCCCC/C=C\CCCCCCCC`: “inactive”; `C[Si](C)(C)Cl`: “inactive”. With `COC(=O)N/N=C/c1c[n+]([O-])c2ccccc2[n+]1[O-]` the entry was “inactive”. In the case of `CC/C=C/CCO`, the Potency entry is “inactive”. Next, `NCCCCCCN`: “inactive”.
